# Source: PubChem BioAssay (NCI)
# About 79,000 compounds went through this panel and 15% of them were active in at least one assay; those are over-represented in the sample as a whole. Values without a mark were called inactive. Active and inactive are the calls of the source. No stated cut-off is given here; in the data, active means growth inhibition above about 70%; inactive means the rest.
# Legend:
# [1] = NCI Yeast Anticancer Drug Screen. Data for the rad50 strain (AID 155);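 further: 0% = growth of vehicle-only cultures of the same strain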; settings: S. cerevisiae rad50 strain growth inhibition, hits give high values
# Procedure, shortened: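 Cells are treated with compound, grown, and their growth is then scored against vehicle-only cultures of the same repair-deficient yeast strain.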
# [2] = NCI Yeast Anticancer Drug Screen. Data for the mec2-1 strain (AID 157); settings: S. cerevisiae mec2-1 strain, hits give high values
# Procedure, shortened: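 Readout is yeast growth inhibition, normalised to vehicle-treated controls, in the mec2-1 strain exposed to compound.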
# [3] = NCI Yeast Anticancer Drug Screen. Data for the sgs1 mgt1 strain (AID 161);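 further: 0% = growth of cultures given vehicle only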; settings: S. cerevisiae sgs1 mgt1 strain, hits give high values
# Procedure, shortened: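 Growth of a repair-deficient yeast mutant was monitored after compound treatment and expressed as inhibition relative to vehicle-treated cultures.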
# [4] = NCI Yeast Anticancer Drug Screen. Data for the cln2 rad14 strain (AID 165);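 further: 0% = growth equal to vehicle treated cultures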; settings: S. cerevisiae cln2 rad14 strain, hits give high values
# Procedure, shortened: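 Relative to vehicle controls, growth inhibition of compound-treated cln2 rad14 yeast was recorded.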
# [5] = NCI Yeast Anticancer Drug Screen. Data for the bub3 strain (AID 167); settings: S. cerevisiae bub3 mutant strain, hits give high values
# Procedure, shortened: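 Part of a panel of yeast mutants defective in DNA damage repair or cell cycle regulation. Each strain is grown with compound, and inhibition is calculated relative to solvent-treated cultures.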
# [6] = NCI Yeast Anticancer Drug Screen. Data for the mlh1 rad18 strain (AID 175); settings: S. cerevisiae mlh1 rad18 strain growth inhibition, hits give high values
# Procedure, shortened: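 Test agents were incubated with a yeast strain of defined genotype (DNA damage repair defect). Inhibition of growth was derived by comparison with vehicle-exposed cultures.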
# [7] = at 5.0 µM (retest, dose inferred, filed as 0.5)
# [8] = at 50.0 µM (retest, dose inferred, filed as 5.0)
SMILES,"growth inhibition [1, 7]","growth inhibition [1, 8]",growth inhibition ([1]; at 50.0 µM),"growth inhibition [2, 7]","growth inhibition [2, 8]",growth inhibition ([2]; at 50.0 µM),"growth inhibition [3, 7]","growth inhibition [3, 8]",growth inhibition ([3]; at 50.0 µM),"growth inhibition [4, 7]","growth inhibition [4, 8]",growth inhibition ([4]; at 50.0 µM),"growth inhibition [5, 7]","growth inhibition [5, 8]",growth inhibition ([5]; at 50.0 µM),"growth inhibition [6, 7]","growth inhibition [6, 8]",growth inhibition ([6]; at 50.0 µM)
O=C(O)C(O)(c1ccc(-c2ccccc2)cc1)c1ccc(-c2ccccc2)cc1,16%,91% (active),96.4% (active),13%,93% (active),97% (active),0%,95% (active),96.2% (active),5%,93% (active),95% (active),-12%,93% (active),96.9% (active),1%,96% (active),96.8% (active)
Nc1c([N+](=O)[O-])cc(Cl)cc1[N+](=O)[O-],1%,84% (active),73.8% (active),0%,89% (active),63.8%,1%,98% (active),94.2% (active),1%,28%,-14.6%,-3%,86% (active),64.7%,2%,97% (active),78.3% (active)
CCC[CH2][Sn]([CH2]CCC)([N]=C=S)[N]=C=S,85% (active),97% (active),97.9% (active),92% (active),98% (active),98% (active),92% (active),98% (active),98% (active),87% (active),97% (active),97.3% (active),94% (active),97% (active),98.4% (active),93% (active),98% (active),98.1% (active)
CC[C@@]1(O)C(=O)OCc2c1cc1n(c2=O)Cc2cc3c(OC)cccc3nc2-1,96% (active),92% (active),83.6% (active),96% (active),92% (active),89.4% (active),71% (active),88% (active),82.4% (active),55%,74% (active),64%,48%,78% (active),70.8% (active),86% (active),83% (active),78.8% (active)
CC1CCN(CCC(=O)CC(c2ccccc2)c2c(O)c3ccccc3oc2=O)CC1 (stereo not given),16%,16%,87.3% (active),10%,10%,83.8% (active),12%,12%,88% (active),2%,2%,89.8% (active),4%,4%,87.7% (active),18%,18%,88.3% (active)
C[C@H]1CC[C@@]2(NC1)O[C@H]1C[C@H]3[C@@H]4CC[C@H]5C[C@@H](O)CC[C@]5(C)[C@H]4CC[C@]3(C)[C@H]1[C@@H]2C,42%,96% (active),92.2% (active),27%,98% (active),93.8% (active),66%,99% (active),93.5% (active),54%,98% (active),91.5% (active),64%,99% (active),92.5% (active),33%,98% (active),86.8% (active)
CC(C)CC(C)(c1ccc(O)cc1)c1ccc(O)cc1,81% (active),98% (active),92% (active),78% (active),99% (active),93.5% (active),99% (active),99% (active),93.8% (active),80% (active),99% (active),92.6% (active),98% (active),99% (active),92.2% (active),68%,99% (active),92.3% (active)
Cc1cc(N(CCCl)CCCl)ccc1C1N(Cc2ccc(N(CCCl)CCCl)cc2Cl)CCCN1Cc1ccc(N(CCCl)CCCl)cc1Cl,81% (active),96% (active),97.8% (active),75% (active),96% (active),99.2% (active),57%,95% (active),98.2% (active),77% (active),93% (active),97.5% (active),74% (active),96% (active),97.7% (active),99% (active),93% (active),98.6% (active)
CN(CCCl)Cc1ccc(OCc2ccccc2)c(OCc2ccccc2)c1,2%,98% (active),99.7% (active),-20%,99% (active),99.6% (active),0%,99% (active),99.7% (active),8%,98% (active),98.1% (active),0%,99% (active),99.4% (active),3%,99% (active),99.6% (active)
CC(=O)[O][Pb]([O]C(C)=O)([O]C(C)=O)[c]1ccccc1,71% (active),98% (active),90.5% (active),74% (active),99% (active),93.5% (active),86% (active),99% (active),93.6% (active),35%,99% (active),89.2% (active),86% (active),99% (active),91.8% (active),91% (active),98% (active),91.2% (active)
CC(=O)OC1CC[C@@]2(C)C(=CC[C@@H]3[C@@H]2CC[C@]2(C)C(OC(C)=O)[C@H](n4ccnc4)C[C@@H]32)C1 (stereo not given in full),22%,84% (active),71.8% (active),8%,52%,62.8%,14%,78% (active),75.2% (active),9%,58%,69.9%,-43%,74% (active),77% (active),17%,56%,91.2% (active)
O=C1C=C(N2CC2)C(=O)C(N2CC2)=C1N1CC1,97% (active),98% (active),99.2% (active),98% (active),99% (active),99.2% (active),97% (active),98% (active),98.8% (active),99% (active),98% (active),99% (active),97% (active),97% (active),99.2% (active),98% (active),98% (active),99% (active)
[Hg][c]1ccccc1,99% (active),94% (active),99.5% (active),99% (active),100% (active),99.7% (active),100% (active),52%,99.5% (active),99% (active),27%,98.3% (active),100% (active),-2%,99.6% (active),99% (active),53%,99.3% (active)
CCCCCCCCCCCCCCCC[N+](C)(C)CCOS(C)(=O)=O,99% (active),98% (active),91.2% (active),99% (active),99% (active),90.4% (active),99% (active),99% (active),90.3% (active),93% (active),99% (active),86.5% (active),99% (active),99% (active),92.4% (active),98% (active),98% (active),92.3% (active)
CCCCCCCCCCCCCC(=O)[O][Hg][c]1ccccc1,99% (active),93% (active),99.5% (active),100% (active),99% (active),99.6% (active),100% (active),99% (active),99.6% (active),99% (active),98% (active),99.6% (active),99% (active),99% (active),99.5% (active),99% (active),99% (active),99.6% (active)
CCOP(=S)(OCC)SSSP(=S)(OCC)OCC,6%,71% (active),1.6%,5%,62%,57.8%,7%,78% (active),15.7%,5%,20%,65.8%,2%,84% (active),70% (active),4%,49%,33.9%
CCC[CH2][Sn]1([CH2]CCC)[O]c2ccccc2[O]1,9%,95% (active),89% (active),23%,94% (active),90.8% (active),13%,94% (active),90.5% (active),0%,92% (active),83.8% (active),35%,95% (active),89.4% (active),11%,96% (active),89.1% (active)
Nc1nc(N)c(-c2ccc(Cl)c(Cl)c2)c(CCc2ccc(CNC(=O)c3cccc(S(=O)(=O)F)c3)cc2)n1,-3%,96% (active),62.7%,-1%,99% (active),59.2%,7%,99% (active),45.9%,-10%,97% (active),54.6%,-9%,98% (active),47.4%,30%,98% (active),54%
COc1ccccc1/C=C/[N+](=O)[O-],90% (active),98% (active),99.6% (active),65%,99% (active),99.7% (active),87% (active),99% (active),99.2% (active),62%,99% (active),99.3% (active),74% (active),98% (active),99.2% (active),96% (active),99% (active),99% (active)
COc1ccc2nc3ccccc3c(NCCCCN(C)CCCl)c2c1,58%,86% (active),77.2% (active),23%,87% (active),70.8% (active),42%,99% (active),83.9% (active),34%,98% (active),70%,46%,99% (active),62.6%,61%,91% (active),75.6% (active)
